# Measured values reported in PubChem BioAssay (Tox21).
# Where “and” joins values, the source holds several entries; their conditions need not be identical. Equal values may be shown once. Results filed as inconclusive are left out. A call without a number means that no potency is given here. More than one record can exist for a structure, and the calls need not agree. Calls of active or inactive are those of the source. Calls come from the whole dose curve; as a rule, active = well fitted inhibition curve with a large enough effect in the repeat runs; inconclusive = weak or mixed curves; inactive = no such curve, though single readings can be large or run the other way.
# Target: Cytochrome P450 3A4 (Homo sapiens) (UniProt P08684)
# Assay: Cytochrome P450 Family 3 Subfamily A Member 4 (CYP3A4) small molecule antagonists: luciferase reporter qHTS assay (AID 1671201); note: nearly all actives have a fitted effect of over 50% in size
# Details: P450-Glo CYP3A4 enzyme, luciferin luminescence, 1 h; series mostly up to 115 µM
# In short: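 qHTS, 1536-well. CYP3A4 + proluciferin substrate, cpd 10 min RT → NADPH regen 1 h RT → detection reagent 20 min → luminescence (RLU). Ketoconazole positive control.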
# Potency is the fitted concentration of half-maximal effect.
# Cytochrome P450 3A4 (Homo sapiens), sequence (P08684 whole entry, looked up): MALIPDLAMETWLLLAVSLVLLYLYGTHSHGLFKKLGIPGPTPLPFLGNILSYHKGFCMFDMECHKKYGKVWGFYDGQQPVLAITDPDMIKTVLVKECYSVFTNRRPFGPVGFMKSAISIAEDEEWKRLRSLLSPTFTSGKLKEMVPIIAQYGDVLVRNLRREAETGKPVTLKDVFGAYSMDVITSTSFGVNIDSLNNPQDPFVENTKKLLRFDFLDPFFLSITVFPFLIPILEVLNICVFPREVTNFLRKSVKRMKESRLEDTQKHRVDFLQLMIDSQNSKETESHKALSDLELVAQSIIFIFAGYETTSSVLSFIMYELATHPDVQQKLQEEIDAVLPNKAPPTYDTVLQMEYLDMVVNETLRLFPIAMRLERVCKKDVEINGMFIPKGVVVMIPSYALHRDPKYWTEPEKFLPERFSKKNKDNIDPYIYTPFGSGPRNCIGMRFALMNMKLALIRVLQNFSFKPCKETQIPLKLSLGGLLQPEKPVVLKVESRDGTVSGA
row,Compound,Potency
1,[N-]=[N+]=[N-],inactive
2,CCOP(=S)(OCC)Oc1cnc2ccccc2n1,inactive and 6.33 µM (active)
3,CC(C)(C)OOC(C)(C)C,inactive
4,CC(C)C1(C)N=C(c2nc3ccccc3cc2C(=O)O)NC1=O (stereo unspecified),inactive
5,CCCCOC(=O)c1ccccc1C(=O)OCCCC,inactive
6,CC(C)(C)C(O)(CCc1ccc(Cl)cc1)Cn1cncn1 (stereo unspecified),114 nM (active) and 200 nM (active)
7,O=C(NC(=O)c1c(F)cccc1F)Nc1cc(Cl)c(OC(F)(F)C(F)C(F)(F)F)cc1Cl (stereo unspecified),inactive
8,CC(C)=C[C@@H]1[C@@H](C(=O)OCc2coc(Cc3ccccc3)c2)C1(C)C,inactive
9,CCC12COCN1COC2,40 µM (active) and inactive
10,CC(C)OC(=O)Nc1cccc(Cl)c1,inactive
11,O=c1[nH]c(=O)[nH]c(=O)[nH]1,inactive
12,CCc1cccc(C)c1N(C(=O)CCl)C(C)COC (stereo unspecified),inactive
13,CCN(CC)CCO,inactive
14,CCC[CH2][Sn]([Cl])([Cl])[Cl],inactive
15,C#CC(C)(C)NC(=O)c1cc(Cl)cc(Cl)c1,20.2 µM (active) and 35.6 µM (active)
16,[O-][Cl+2]([O-])O,inactive

row,Compound,Potency
1,C1CN2CCN1CC2,inactive
2,Cc1cc(-c2cc(C)c(N)c(C)c2)cc(C)c1N,34.9 µM (active)
3,NCC(O)c1ccc(O)cc1 (stereo unspecified),inactive
4,CNC(=O)Oc1ccccc1OC(C)C,inactive
5,COC(=O)c1ccccc1C(=O)OC,inactive
6,CC(C#N)CCC#N (stereo unspecified),inactive
7,Nc1ccc(Oc2ccc(N)cc2)cc1,18.1 µM (active) and inactive
8,O=Cc1cccc(Oc2ccccc2)c1,inactive
9,CCCCCCCCCl,inactive
10,O=c1ccc(=O)[nH][nH]1,inactive
11,CCOP(OCC)OCC,inactive
12,C1CC2OC2CC1C1CO1 (stereo unspecified),inactive
13,ClCCBr,inactive
14,c1ccc(-c2ccccc2)cc1,inactive
15,O=[N+]([O-])c1ccc([As](=O)(O)O)cc1,inactive
